From PubChem
rRNA inh HTS: reduced GFP signal of wild-type E. coli, primary screen, bacterial rRNA inhibitor project, GFP/RFP fluorescence, OD600, single point | hit rate 1.6% among 350,000 | AID 720706, 2013 | E. coli WT GFP vs humanized-ribosome RFP mutants, 24 h; hits give low values; DMSO median 0, no signal -100 | GFP signal change (wild-type ribosome), % (concentration not given with the values);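 active = significant combined selectivity score with lowered wild-type GFP, culture density cut under 30%, mutant RFP and density less affected; inactive = any of these conditions unmet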
CaV13 ICDI inh: Disruptors of the CACNA1D IQ motif to Ca2+-dependent inactivation inhibitor domain association, primary screening, Förster resonance energy transfer in intact living …. hit rate 0.098% among 340,000. inhibition, % at 12.3 µM. HEK cells, CFP/YFP FRET ICDI-IQ, plate reader, 10 min; percent FRET-ratio fall versus neutral wells;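 active = mean replicate inhibition of at least 30% and at least 1% of replicates passing that level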;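 note: 0% = median of the neutral control wells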
PGC1a acetyl inh: inhibitors of PGC1a acetylation signal, primary screen, cell-based, U2OS, AlphaScreen, inhibitor mode; AlphaScreen anti-acetyl-lysine; with virally co-expressed GCN5 acetyltransferase; inhibition, % at 15.6 µM; hit rate 0.17% among 350,000; AID 651687, 2012;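 active = every replicate shows inhibition of at least 40%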;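 note: 0% = neutral control wells and 100% = positive control wells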
INS-1E GSIS act: GLuc luminescence reporter in INS-1E cells, primary screen for activators of glucose-dependent secretion of insulin; hit rate 0.61% among 370,000; activation, % at 16.6 µM; INS-1E GLuc reporter insulin secretion, 2-3 h;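 active = lowest replicate activation of at least 40%, so every replicate reaches that level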;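 note: 0% = median of neutral control wells and 100% = median of IBMX positive control wells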
DENV2 CPE: inhibitors of DENV2 cytopathic effect, primary screen, cell-based, plate reader, single concentration; CPE inhibition, % at 9.99 µM; DENV2-infected cells, cytopathic effect rescue; hit rate 1.7% among 350,000; in the data active = CPE inhibition above about 20%, passing the limit was not always enough; tested in BHK-21 cells;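 note: 0% = median of neutral control wells and 100% = median of positive control wells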
ERAP1 inh: human ERAP1 aminopeptidase inhibitors, primary screen, biochemical, single point, plate reader | AID 652197, 2013 | recombinant ERAP1, Leu-AMC fluorescence, 60 min | hit rate 0.15% among 340,000 | inhibition, % at 10.7 µM | Endoplasmic reticulum aminopeptidase 1 (Homo sapiens), Q9NZ08;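 active = mean replicate inhibition of at least 30%, or all replicates individually reaching that 30% level; inactive = mean below 30% and not every replicate reaching it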;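 note: 0% = neutral control wells and 100% = L-leucinethiol positive control wells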
* hit, by the source's call; ? = inconclusive; · = not tested or not shown; ! = repeats disagree. Shown are actives, neighbours in structure and some others; about 3.2% of the full set was active somewhere.

SMILES	rRNA inh HTS	CaV13 ICDI inh	PGC1a acetyl inh	INS-1E GSIS act	DENV2 CPE	ERAP1 inh
CCN(CC)C(=O)C1CCN(Cc2ccc(OCc3ccccc3)cc2)CC1	10	-3	-17	13	28*	0
COc1ccc2c3c(n(C)c2c1)[C@@H](CO)N(CC1CC1)CC31CN(C(=O)CC2CC2)C1	-1	·	-3	-7	21*	-4
Cc1ccc(SC2=C[C@@]3(O)CC[C@@H](O)[C@@](Sc4ccc(C)cc4)(C2=O)[C@H]3O)cc1	-25*	-8	·	-21	?	·
CO[C@H]1CN(C)C(=O)c2cc(NC(=O)NC(C)C)ccc2OC[C@H](C)N(CCC(F)(F)F)C[C@@H]1C	-6	·	1	1	·	·
CC(C)C(=O)N[C@H]1CCC2C3CC=C4C[C@@H](O)CC[C@]4(C)C3CC[C@@]21C (stereo partly drawn)	3	-5	0	19	-2	11
CO[C@H]1CN(C)C(=O)c2ccc(NC(=O)c3cccc(F)c3)cc2OC[C@@H](C)N(CC2CC2)C[C@H]1C	·	·	-22	·	2	-1
CNc1snc(C)c1C(=O)OC(C)C(=O)Nc1cccc(OC)c1 (stereo not drawn)	·	-5	1	-4	5	0
C[C@H](CO)N1C[C@H](C)[C@H](CN(C)S(=O)(=O)c2ccccc2)Oc2c(NC(=O)Nc3cccc4ccccc34)cccc2C1=O	0	·	7	4	-6	0
CCCn1c(=S)[nH]c2cc(C(=O)N(CCO)Cc3ccccc3)ccc2c1=O	-30*	-14	5	-18	9	2
Cc1nn2c(nc(N3CCOCC3)c3ccccc32)c1C=C(C#N)C#N	3	-5	14	41*	5	-2
CCCNC(=O)N(C)C[C@H]1Oc2cc(C3=CCCC3)ccc2S(=O)(=O)N([C@@H](C)CO)C[C@H]1C	-1	·	-6	8	0	·
Cc1nc2ncccn2c1-c1csc(Nc2ccccc2)n1	19	-4	·	·	-1	-1
COc1ccc2c3c(n(C)c2c1)[C@H](CO)N(C(=O)Nc1ccc(F)cc1)CC31CN(C(=O)Nc2c(C)noc2C)C1	-3	·	·	-27	0	-3
COCCCNC(=O)c1cc2c(-c3ccc(Cl)cc3)nn(C)c2s1	-16	-1	-13	0	1	·
CCOC(=O)Cn1c(=O)n(Cc2ccccc2)c(=O)c2cccnc21	1	-3	4	179*	1	9
CC(C)CNC(=S)Nc1ccc(Oc2ccccc2)cc1	·	-3	·	85*	13	-2
Cc1ccccc1S(=O)(=O)N1CC(=O)N2[C@@H](CO)[C@H](c3ccc(C#CC4CC4)cc3)[C@@H]2C1	-3	·	-5	7	?	1
C/C=C/C=C/C(=O)N1CC2(CC(c3cccc(NC(=O)/C=C/C)c3)=NO2)C[C@@H]1C(N)=O (stereo partly drawn)	3	-4	·	-4	29*	-2
O=S(=O)(NCCC1=CCCCC1)c1ccc(Br)cc1	-60	-5	·	-31	119*	0
O=[N+]([O-])c1cc([N+](=O)[O-])c(Oc2cc(F)cc(F)c2)cc1NN1CCCCC1	3	-11	-5	5	25*	2
COc1ccccc1C#Cc1ccc([C@@H]2[C@@H](C#N)N(C(=O)C3CCC3)[C@H]2CO)cc1	-13	·	-12	-1	22*	2
CCOc1cc(/C=N/NC(=O)C(N)=O)cc(Br)c1O	·	-4	·	1	6	-3
Cc1ccccc1NC(=O)c1ccc([N+](=O)[O-])o1	·	-2	·	4	-3	-3
CC(C)(C)OC(=O)NOCC(=O)N(CC(=O)c1ccccc1)Cc1ccccc1	-15	-10	-9	6	29*	-2
COC(=O)c1c(NC(=O)C(C)(C)C)sc2c1C(C(=O)OC)CC2 (stereo not drawn)	·	-4	-1	·	·	·
SMILES	rRNA inh HTS	CaV13 ICDI inh	PGC1a acetyl inh	INS-1E GSIS act	DENV2 CPE	ERAP1 inh
C[C@@H]1CN(C)C(=O)c2ccccc2O[C@H]1CN(C)C	1	·	·	3	·	·
O=C(O)c1cccc2c1-c1ccccc1/C2=N\Nc1ccccc1	-39*	-20	-7	-21	3	-20
Cc1cc(C(=O)N/N=C/c2ccc(-c3ccc([N+](=O)[O-])cc3C)o2)n[nH]1	-41*	-28	5	·	14	2
CN(CCOc1ccc(Cl)cc1)CC(=O)Nc1ccc(OC(F)(F)F)cc1	-67	-1	0	3	2	1
COc1ccc2c(c1)sc(N)[n+]2Cc1cc(C)cc2cccnc12	25	-3	·	-21	71*	5
CC(C)OC(=O)N(C)C[C@H]1OCc2ccccc2-c2ccccc2C(=O)N([C@@H](C)CO)C[C@@H]1C	-1	·	1	3	2	3
CCCCCC(=O)N1C[C@H](n2cc(COC(=O)c3ccccc3)nn2)[C@@H](O)C[C@@H]1c1ccc(Cl)cc1	1	-7	-8	-30	53*	-2
CC(CCC(=O)NN)C1CCC2C3CCC4CC(O)CCC4(C)C3CCC12C (stereo not drawn)	-2	-7	-7	·	-6	-1
C[C@H](CO)N1C[C@H](C)[C@@H](CN(C)C(=O)Nc2cccc3ccccc23)Oc2ccc(NC(=O)Cn3cnnn3)cc2CC1=O	6	·	6	12	17	-2
O=C(c1ccccc1)N1C[C@@H]2[C@H](c3ccccc31)[C@H](CO)N2C(=O)CN1CCOCC1	-2	·	5	-10	17	-2
O=C(c1ccccc1)N1CC[C@H]2[C@H](CO)Nc3ccc(C#Cc4cccnc4)cc3[C@H]21	-5	·	-10	17	-13	-2
